Measurements reported in PubChem BioAssay (NCI).
The panel holds about 83,000 compounds, 20% with a hit somewhere; the sample as a whole holds those more often.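 The test compound was applied at a single concentration to cells in 96-well plates for 48 hours, and percent growth was recorded.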 Active and inactive are the calls of the source. The calls were made as follows: active = growth percent below 10; inactive = the rest.

Columns and labels:
Assay in all cases: NCI-60 one-dose screen, 48 h (100 = growth as untreated, 0 = no growth, -100 = all killed)
Conditions in all cases: 10 µM unless noted
[1] = tested on: RPMI-8226 leukemia
[2] = tested on: OVCAR-8 ovarian
[3] = tested on: OVCAR-5 ovarian
[4] = tested on: OVCAR-4 ovarian
[5] = tested on: SK-OV-3 ovarian
[6] = tested on: IGROV1 ovarian
[7] = tested on: HS 578T breast
[8] = tested on: NCI/ADR-RES ovarian
[9] = tested on: T-47D breast
[10] = tested on: BT-549 breast
[11] = tested on: MDA-MB-435 melanoma
[12] = tested on: SW-620 colon
[13] = tested on: MCF7 breast
[14] = tested on: HCT-116 colon
[15] = tested on: HCC-2998 colon
[16] = tested on: KM12 colon
[17] = tested on: OVCAR-3 ovarian

Measured: growth

CN1CCN(CC#CCn2c3c(c4ccccc42)C[C@]2(C)[C@H]4CC=C5[C@@H]6CC(C)(C)CC[C@]6(C(=O)N6CCOCC6)CC[C@@]5(C)[C@]4(C)CC[C@H]2C3(C)C)CC1
inactive: [1] 45.5% | [2] 84.8% | [3] 87.2% | [4] 88.1% | [5] 103% | [6] 77.6% | [7] 91.3% | [8] 76.8% | [9] 78.7% | [10] 96.2% | [11] 82.7% | [12] 11.6% | [14] 22% | [15] 85.4% | [16] 66%
active: [13] -3.42%

N#Cc1c(-c2ccc(Br)cc2)cc(-c2c[nH]c3ccccc23)nc1N
inactive: [1] 34.4% | [2] 66.4% | [3] 63.9% | [4] 74.7% | [5] 52.6% | [6] 34.4% | [7] 58.6% | [8] 24.9% | [9] 29.7% | [10] 32.1% | [12] 27.8% | [13] 18.5% | [14] 27.6% | [15] 60.3% | [16] 28%
active: [11] 0.353%

O=C(/C=C/c1cccc(C(F)(F)F)c1)Nc1cccc(C(F)(F)F)c1
inactive: [1] 24.4% | [2] 33% | [3] 95.4% | [4] 47.7% | [5] 79.3% | [6] 53% | [7] 93% | [8] 46.4% | [10] 118% | [11] 48.5% | [12] 33.5% | [13] 30.9% | [14] 21% | [15] 57.4% | [16] 24.4%
active: [9] -6.89%

Brc1ccc(-c2cc(-c3ccc4c(c3)OCCO4)n[nH]2)s1
active: [8] 6.64% | [11] -38.1% | [13] 7.62%
inactive: [1] 13.4% | [2] 36% | [3] 58.1% | [4] 71.7% | [5] 55.1% | [6] 34.6% | [7] 51.4% | [9] 22.5% | [10] 62% | [12] 34.7% | [14] 24.7% | [15] 42.1% | [16] 28.2%

CN1CCC[C@]2(C)[C@H]3CC[C@@H]4[C@@H]5[C@H]6OC[C@@]5(CCC6(C)C)CC[C@@]4(C)[C@]3(C)CC[C@H]2C1(C)C
active: [13] 8.03%
inactive: [1] 30.2% | [2] 22.3% | [3] 103% | [4] 86.9% | [5] 118% | [6] 77.8% | [7] 99% | [8] 95.5% | [9] 54.9% | [10] 96.8% | [11] 69.8% | [14] 15.4% | [15] 45.8% | [16] 79.1%

NCCNC(=O)c1cccc(COc2ccccc2NC(=O)c2cc(Br)c(Br)[nH]2)c1
inactive: [1] 86.8% | [2] 64.6% | [3] 101% | [4] 103% | [5] 136% | [6] 88% | [17] 103% | [7] 100% | [8] 96.7% | [9] 75.9% | [10] 130% | [11] 96.2% | [12] 35.1% | [13] 16.9% | [14] 20.2% | [15] 99.8% | [16] 89.7%

CC1=C(C)C(=O)C(Nc2ccc3c(c2)OCO3)=C(Br)C1=O
inactive: [1] 71% | [2] 98.3% | [3] 116% | [4] 60.3% | [5] 87.6% | [6] 90.9% | [17] 104% | [7] 99.7% | [8] 97.4% | [9] 30.3% | [10] 107% | [11] 103% | [12] 107% | [13] 77.5% | [14] 85.6% | [15] 105% | [16] 97.4%

CC1=C(C)C(=O)C(Nc2cccc(C(=O)OC(C)(C)C)c2)=C(Cl)C1=O
inactive: [1] 10.3% | [2] 92.9% | [3] 106% | [4] 80.2% | [5] 103% | [6] 12.4% | [17] 101% | [7] 97.2% | [10] 106% | [11] 103% | [12] 88.7% | [13] 46.3% | [14] 72.6% | [15] 99% | [16] 99.2%
active: [9] 4.99%
